Screens deposited in PubChem BioAssay by Sanford-Burnham Center for Chemical Genomics.
The list is not random: actives were taken first. Their share in the collection is about 4%.
HIF-2a inh – HIF-2a reporter inhibitors, primary screen, luminescence, 786-0 RCC cells; actives 0.72% (n = 360,000); AID 624352, 2012; 786-0 RCC cells HIF-2a reporter, luciferase luminescence, overnight; inhibition, % at 18.8 µM;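 active means inhibition of the luminescence signal of 40% or more relative to plate controls, in a single-dose primary screen at 18.75 µM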
Peg3 promoter – Peg3 promoter-driven luciferase inhibitors, primary screen, cell-based, HeLa, luciferase luminescence; actives 1.7% (n = 360,000); HeLa PEG-Prom luciferase reporter, overnight; inhibition, % at 20 µM;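 active means inhibition of at least 50% at 20 µM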
TROY signal inh – inhibitors of TROY-driven NF-kB signaling, primary screen, Q293 LMP1-TROYcd cells, NF-kB luciferase, uHTS; inhibition, % at 10 µM; Q293 LMP1-TROYcd NF-kB luciferase reporter, 4 h; actives 0.98% (n = 360,000); AID 1347056, 2019;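 active means compounds whose plate-normalised and pattern-corrected inhibition of the luciferase reporter signal at the single screening dose is 50% or more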
KKLEB cytotox – cytotoxicity in KKLEB CF airway cells, primary screen, cytotoxicity control for CF NF-kB inhibitor project, cell-based, uHTS, fluorescence assay plates; KKLEB CF airway cells viability, ATPlite luminescence, overnight; stronger effect = lower value; cells stimulated with P. aeruginosa culture filtrate; activity change (cytotoxicity), % at 5 µM; actives 0.36% (n = 360,000);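 active means corrected activity change at or below -50% at 5 µM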
TWEAK-Fn14 inh – inhibitors of TWEAK-Fn14 signaling, primary screen, luciferase reporter cells, uHTS. TWEAK-stimulated Fn14 reporter cells, luciferase luminescence, 8 h. inhibition, % at 10 µM. actives 2% (n = 360,000). AID 1159606, 2016; in the data active means inhibition above about 50%
CF NFkB inh – inhibitors of PAF-induced NF-kB signaling, primary screen, cell-based, GFP fluorescence, uHTS | AID 588850, 2011 | actives 0.86% (n = 360,000) | KKLEB NF-kB-GFP reporter, GFP fluorescence overnight | inhibition, % at 5 µM;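 active means at least 50% inhibition at 5 µM, scaled per plate between neutral and stimulator controls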;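 further: PAF is a Pseudomonas aeruginosa culture filtrate used as stimulus; plate controls were PAF-stimulated DMSO wells for no effect and unstimulated DMSO wells for full effect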
CF NFkB conf – inhibitors of PAF-induced NF-kB signaling, retest, confirmation, cell-based, GFP fluorescence, single concentration; AID 602472, 2012; shares compounds with CF NFkB inh; inhibition, % at 5 µM; KKLEB CF airway cells, overnight; actives 64% (n = 1,300); in the data active means inhibition above about 40%;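 further: stimulus PAF is a Pseudomonas aeruginosa filtrate and not platelet activating factor; plate controls were DMSO wells with stimulus for no effect and unstimulated DMSO wells for full effect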
Mdm2-MdmX confirm – retested Mdm2-MdmX interaction blockers, confirmation, cell-based, luminescence, single concentration, set 2; inhibition, % at 8 µM; SaOS-2 split-luciferase Mdm2/MdmX complementation; actives 99% (n = 740); shares compounds with HIF-2a inh; AID 504601, 2011;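 active means mean inhibition of the luminescence signal across two replicates at or above 26 percent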
Target sequence (O15151 whole entry, looked up): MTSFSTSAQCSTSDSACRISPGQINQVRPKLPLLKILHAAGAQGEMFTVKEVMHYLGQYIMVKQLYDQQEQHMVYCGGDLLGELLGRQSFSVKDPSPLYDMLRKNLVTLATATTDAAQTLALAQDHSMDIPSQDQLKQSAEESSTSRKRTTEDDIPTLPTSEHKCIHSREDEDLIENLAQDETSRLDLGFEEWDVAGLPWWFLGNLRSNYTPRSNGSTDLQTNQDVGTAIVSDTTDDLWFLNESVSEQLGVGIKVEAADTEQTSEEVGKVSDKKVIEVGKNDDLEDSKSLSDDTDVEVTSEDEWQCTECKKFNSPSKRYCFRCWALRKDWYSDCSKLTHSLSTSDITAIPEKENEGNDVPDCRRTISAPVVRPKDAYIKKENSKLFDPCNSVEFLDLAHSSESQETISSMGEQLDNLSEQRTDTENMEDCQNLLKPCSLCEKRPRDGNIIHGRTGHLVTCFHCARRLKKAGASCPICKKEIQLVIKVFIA
Target sequence (Q00987 whole entry, looked up): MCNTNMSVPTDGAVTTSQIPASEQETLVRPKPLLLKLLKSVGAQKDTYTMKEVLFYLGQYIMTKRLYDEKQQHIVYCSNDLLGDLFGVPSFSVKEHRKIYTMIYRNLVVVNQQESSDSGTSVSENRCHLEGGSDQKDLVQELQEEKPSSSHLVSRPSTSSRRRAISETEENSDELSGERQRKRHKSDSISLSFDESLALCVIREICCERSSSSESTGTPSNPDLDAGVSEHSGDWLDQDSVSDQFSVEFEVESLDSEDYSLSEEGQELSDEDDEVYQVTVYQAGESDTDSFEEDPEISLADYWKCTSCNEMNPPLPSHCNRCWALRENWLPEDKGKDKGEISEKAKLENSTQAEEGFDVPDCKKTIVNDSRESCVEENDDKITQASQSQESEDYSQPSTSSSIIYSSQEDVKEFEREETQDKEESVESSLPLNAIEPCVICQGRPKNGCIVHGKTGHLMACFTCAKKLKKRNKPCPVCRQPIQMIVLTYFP
HIF-2a conf – HIF-2a reporter inhibitor retest, confirmation, luminescence, 786-0 RCC cells; shares compounds with HIF-2a inh; HIF-2a luciferase reporter luminescence, overnight; inhibition, % at 18.8 µM; actives 56% (n = 1,800);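 active means mean inhibition across four replicates of at least 40 percent at the single tested concentration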
HIF-1a cs – HIF-1a luciferase reporter signal reduction – MiaPaCa-2 cells, single concentration, counter-screen for HIF-2a inhibitor project, confirmation; shares compounds with HIF-2a inh; MiaPaCa-2 HIF-1a luciferase reporter, desferoxamine, overnight; inhibition, % at 18.8 µM; actives 72% (n = 1,800); AID 651589, 2012;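 active means mean inhibition of the reporter signal across four replicates at the single tested dose of 50% or more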
* = called active by the depositor; · = no result shown.

SMILES	HIF-2a inh	Peg3 promoter	TROY signal inh	KKLEB cytotox	TWEAK-Fn14 inh	CF NFkB inh	CF NFkB conf	HIF-2a conf	HIF-1a cs	others
Cc1ccc(Nc2ncnc(Cl)c2N)cc1	-109.9	-43.6	-20.6	-5.8	-7.6	18.9	·	·	·
NS(=O)(=O)c1ccc(CCNC(=O)COC(=O)Cc2c(F)cccc2Cl)cc1	-2.2	9.7	13.0	1.1	4.9	-14.1	·	·	·
CC1=C(C(=O)OCc2ccc3c(c2)OCO3)C(c2cccc([N+](=O)[O-])c2)NC(=O)N1 (stereo not drawn)	23.4	41.1	49.1	-11.9	74.8*	74.1*	68.1*	·	·	Mdm2-MdmX confirm=74.0*
CC(=O)N1CCN(c2ccc(NC(=O)c3ccc([N+](=O)[O-])o3)cc2Cl)CC1	88.2*	100.7*	7.9	-26.6	29.3	62.3*	8.2	52.1*	82.8*
CC1=NOC(=O)/C1=C\c1ccc(-c2ccc(Cl)c(C(=O)O)c2)o1	16.0	0.1	19.7	12.7	-17.9	-18.6	·	·	·
O=C(NCc1ccccc1)c1nc(S(=O)(=O)Cc2ccccc2)ncc1Cl	84.7*	104.7*	69.5*	-29.8	81.5*	87.4*	65.9*	90.5*	70.1*
COC(=O)c1ccc(NC(=O)CCN2CCN(Cc3ccccc3)CC2)cc1	-4.2	7.9	-6.5	5.7	-12.1	-14.9	·	·	·
N#CC1(NC(=O)Cn2ncc(Cl)c(Cl)c2=O)CCCCC1	86.6*	93.5*	55.3*	2.7	77.7*	80.7*	13.9	58.9*	107.0*
Cc1cccc(C)c1OCC(=O)Nc1ccccc1C(F)(F)F	7.7	6.7	-5.5	4.3	4.6	-18.0	·	·	·
CCOc1ccc(-n2c(C)c(C(C)=O)c3cc(OC(C)=O)ccc32)cc1	22.5	26.2	41.8	2.0	79.0*	75.9*	86.9*	·	·	Mdm2-MdmX confirm=89.2*
O=S(=O)(CC(CN1CCCC1)N1CCCC1)c1ccc2ccccc2c1 (stereo not drawn)	22.0	80.3*	15.3	-30.6	12.6	62.3*	85.7*	·	·	Mdm2-MdmX confirm=103.2*
C=CCOc1ccccc1C(=O)/C=C1/C(=O)Nc2ccccc21	79.7*	75.6*	20.4	-48.6	23.8	92.3*	36.9	32.0	54.9*
O=c1c2cccc3c2c(nn1CN1CCOCC1)-c1ccccc1-3	-7.7	15.3	18.4	-0.5	-43.5	-49.1	·	·	·
COc1ccc(-n2c(C)c(C(C)=O)c3cc(O)ccc32)cc1	13.4	7.1	49.1	-6.5	59.1*	69.2*	86.4*	·	·	Mdm2-MdmX confirm=87.2*
CC1=CC(C)(C)Nc2ccc(OC(=O)CCN3C(=O)c4ccccc4C3=O)cc21	90.7*	104.1*	26.0	5.2	96.1*	71.0*	-23.9	88.7*	95.3*
Cc1nc2ccccn2c1C(=O)/C=C/c1cccc([N+](=O)[O-])c1	75.1*	102.4*	36.3	0.7	94.2*	71.4*	2.0	1.6	33.2
O=C(COC(=O)c1ccccc1NS(=O)(=O)c1cccs1)NC1CCCCC1	1.2	9.5	27.9	12.9	2.1	3.5	·	·	·
CCc1ccc(NC(=O)CSc2nc(=O)n(CCCN3CCOCC3)c3c2CCC3)cc1	2.9	26.0	14.0	21.4	6.0	-31.4	·	·	·
CC(=O)Nc1ccc(S(=O)(=O)N(C)c2ccccc2)cc1	1.5	27.3	-3.4	-6.0	-1.4	3.6	·	·	·
O=c1c2ccccc2nc(-c2ccco2)n1/N=C/c1ccco1	-45.5	-22.5	17.1	3.1	-0.8	-23.6	·	·	·
CC(=O)Nc1cccc(C(=O)/C=C/c2ccc(Br)cc2)c1	91.7*	101.4*	24.7	-16.0	66.7*	77.9*	-69.0	15.9	105.5*	Mdm2-MdmX confirm=103.2*
COc1cc(NC(=O)Cn2ncc(Cl)c(Cl)c2=O)c(C)cc1[N+](=O)[O-]	92.6*	98.3*	68.4*	-36.9	98.2*	93.1*	99.8*	98.1*	105.5*
Brc1ccc2ncnc(NCc3ccccc3)c2c1	24.6	12.9	54.2*	-38.0	81.8*	74.9*	81.0*	·	·	Mdm2-MdmX confirm=89.9*
CC(C)CNC(=S)N1CCC(C(=O)c2ccc(Cl)cc2)CC1	3.9	4.0	21.8	-1.2	15.5	18.1	·	·	·
C#CCN(C[C@@H]1[C@@H](OC(=O)NCc2ccc(OC)c(OC)c2)[C@@H](OC(=O)NCc2ccc(OC)c(OC)c2)Cn2c(=O)ccc(=O)n21)S(=O)(=O)c1ccc(C)cc1	33.2	24.0	10.1	-18.6	7.2	42.6	·	·	·
SMILES	HIF-2a inh	Peg3 promoter	TROY signal inh	KKLEB cytotox	TWEAK-Fn14 inh	CF NFkB inh	CF NFkB conf	HIF-2a conf	HIF-1a cs	others
CC(=O)c1cnc2c(-c3ccc(Cl)cc3)cnn2c1C	-279.9	-280.0	-67.3	-9.8	3.7	12.8	·	·	·
CCN(c1ccc(OC)cc1)c1ncnc2nc[nH]c12	17.8	13.1	38.0	3.4	58.8*	66.0*	85.8*	·	·
C=C1C(=O)[C@@]23[C@H](O)C[C@@H]4C(C)(C)CC[C@H](O)[C@]4(C)[C@@H]2C[C@H](O)[C@@H]1[C@H]3O	40.7*	43.4	10.1	20.4	59.8*	67.8*	55.9*	36.5	90.8*
CC(=O)Nc1cccc(NC(=S)Nc2cccc3ccccc23)c1	-213.0	-274.2	3.1	-11.5	-6.3	-24.1	·	·	·
Cc1cccc(C)c1N1CCN(C(=O)N2CCOCC2)CC1	15.9	4.7	9.8	11.0	-12.6	-9.8	·	·	·
O=[N+]([O-])C1C(c2ccccc2)C12c1ccccc1-c1ccccc12 (stereo not drawn)	49.1*	53.3*	-1.2	-32.1	57.1*	67.9*	46.3*	42.6*	-10.7
CC(CN1CC(=O)NC(=O)C1)N1CC(=O)NC(=O)C1 (stereo not drawn)	14.1	2.8	14.8	1.9	-8.8	19.1	·	·	·
COC(CN(C(=O)CCl)C(C(=O)NC1CCCCC1)c1ccccc1C)OC (stereo not drawn)	47.0*	64.5*	-3.4	-40.6	40.9	54.5*	-6.1	10.4	84.0*
C[C@H](CO)N1C[C@H](C)[C@@H](CN(C)Cc2ccccc2)Oc2c(NC(=O)C3CCCCC3)cccc2C1=O	18.7	11.6	0.1	-12.3	-2.9	13.9	·	·	·
